Data from the supplement of paper PMC6555819.

How the values were obtained:
Experiment in all cases: PBM binding z-score (relative to random genomic background probes); higher = stronger binding; sequences stand for … in GC…GCGATTGACAGCGTAGAATGAAGG
[1] = system: FXR:RXRa (NR concentration 270 nM, RXRa partner concentration 90 nM)
Procedure, shortened: (§1)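 Scanned fluorescence from custom Agilent 4×180K protein-binding microarrays was regression-normalized. Binding z-scores use random background probes as reference. Ligand-free nuclear receptor dimers were incubated on the arrays for 1 h and detected with antibodies against each partner (one per run).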

[2] = system: LXRa:RXRa (NR concentration 270 nM, RXRa partner concentration 90 nM)
Procedure, shortened: as §1

[3] = system: LXRa homodimer (NR concentration 270 nM)
Procedure, shortened: as §1

[4] = system: LXRb:RXRa (NR concentration 270 nM, RXRa partner concentration 90 nM)
Procedure, shortened: as §1

[5] = system: LXRb homodimer (NR concentration 270 nM)
Procedure, shortened: as §1

[6] = system: PPARa:RXRa (NR concentration 270 nM, RXRa partner concentration 90 nM)
Procedure, shortened: as §1

[7] = system: PPARg:RXRa (NR concentration 180 nM, RXRa partner concentration 90 nM)
Procedure, shortened: as §1

[8] = system: PPARg:RXRa 270nM:90nM, anti-RXR (NR concentration 270 nM, RXRa partner concentration 90 nM)
Procedure, shortened: as §1

[9] = system: PPARg:RXRa 30nM:10nM, anti-RXR (NR concentration 30 nM, RXRa partner concentration 10 nM)
Procedure, shortened: as §1

[10] = system: PPARg:RXRa 90nM:30nM, anti-RXR (NR concentration 90 nM, RXRa partner concentration 30 nM)
Procedure, shortened: as §1

[11] = system: PPARg:RXRa DBDmut IVT, anti-RXR (DBD mutation: RXRa K156A/R161A, NR concentration 270 nM, RXRa partner concentration 90 nM)
Procedure, shortened: as §1

[12] = system: PPARg:RXRa IVT, anti-PPARg (NR concentration 270 nM, RXRa partner concentration 90 nM)
Procedure, shortened: as §1

[13] = system: PPARg DBDmut:RXRa IVT, anti-PPARg (DBD mutation: PPARg1 K132A/R137A, NR concentration 270 nM, RXRa partner concentration 90 nM)
Procedure, shortened: as §1

[14] = system: PPARg DBDmut IVT, anti-PPARg (DBD mutation: PPARg1 K132A/R137A, NR concentration 270 nM)
Procedure, shortened: as §1

[15] = system: PPARg homodimer (NR concentration 180 nM)
Procedure, shortened: as §1

[16] = system: PXR:RXRa (NR concentration 270 nM, RXRa partner concentration 90 nM)
Procedure, shortened: as §1

[17] = system: PXR homodimer (NR concentration 270 nM)
Procedure, shortened: as §1

[18] = system: RARa:RXR (NR concentration 270 nM, RXRa partner concentration 90 nM)
Procedure, shortened: as §1

[19] = system: RARa homodimer (NR concentration 270 nM)
Procedure, shortened: as §1

[20] = system: RARb:RXRa (NR concentration 270 nM, RXRa partner concentration 90 nM)
Procedure, shortened: as §1

Sequence | PBM binding z-score [1] | PBM binding z-score [2] | PBM binding z-score [3] | PBM binding z-score [4] | PBM binding z-score [5] | PBM binding z-score [6] | PBM binding z-score [7] | PBM binding z-score [8] | PBM binding z-score [9] | PBM binding z-score [10] | PBM binding z-score [11] | PBM binding z-score [12] | PBM binding z-score [13] | PBM binding z-score [14] | PBM binding z-score [15] | PBM binding z-score [16] | PBM binding z-score [17] | PBM binding z-score [18] | PBM binding z-score [19] | PBM binding z-score [20]
AGAATGAGGTTAAGATCACGGAAACAGAATACAT | 2.44 | 1.8 | 0.0665 | 1.91 | 0.115 | 3.74 | 2.6 | 2.66 | 1.17 | 2.11 | 3.1 | 2.73 | 1.28 | 0.711 | 1.19 | 1.28 | 0.346 | 2.31 | 0.826 | 2.24
CAAACTAGGTCACAGAGATCAAAGTCCGTGCGTA | 4.32 | 3.26 | 0.659 | 2.41 | 0.38 | 5.25 | 8.83 | 7.25 | 5.12 | 7.3 | 8.62 | 9.06 | 1.86 | 1 | 2.16 | 2.28 | 0.448 | 2.78 | 0.89 | 4.03
AGAATGAGGTTATTAAGATCAGGGAATTGCGGTC | 1.82 | 1.51 | 0.178 | 1.26 | -0.237 | 2.39 | 1.44 | 1.72 | 0.425 | 0.999 | 3.22 | 2.5 | 1.04 | 0.418 | 1.11 | 1.48 | 0.762 | 1.56 | 0.273 | 1.46
ATATCTAGGTAAAGTTCAGTGAAAGATCGATAGA | 1.18 | 1.84 | 1.43 | 1.36 | 0.639 | 3.42 | 5.08 | 5.21 | 2.95 | 4.9 | 6.18 | 5.91 | 1.87 | 1.59 | 1.46 | 1.95 | 1.41 | 1.52 | 1.3 | 2.74
CCGATTAGTTGACCATAAGGGCAACCGAAGCTCG | 0.669 | 0.102 | -0.113 | 0.217 | -0.191 | 0.52 | 0.357 | 0.312 | -0.22 | 0.0545 | 0.626 | 0.151 | 0.0233 | -0.144 | 0.907 | 0.523 | 0.00458 | 0.703 | 0.65 | 1.46
TCATATAGGTAAAAGGTGAAAGGCGGTGTGGTAA | 1.86 | 1.88 | 0.349 | 1.9 | 0.306 | 5.25 | 9.05 | 8.31 | 8.92 | 9.94 | 5.24 | 5.21 | 3.35 | 1.06 | 2.76 | 1.69 | 0.582 | 2.48 | 1.28 | 1.79
ACTTACGGTTCAACGAGGTTATAGCACGCGTATA | 2.96 | 3.15 | 1.07 | 2.64 | 0.606 | 3.49 | 1.09 | 1.32 | 0.521 | 1.03 | 0.149 | 0.712 | 1.36 | 1.61 | 1.64 | 4.06 | 6.85 | 3.55 | 0.973 | 1.59
